Among all 53,000 sequences or so, about 3,700 (7%) were called active. Many of the other results were omitted from the sample, so actives are more common in it than they were. Unmarked numbers belong to inactive results.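 Rule for the calls: active = gene knockdowns whose robust z-score for IL-1 alpha signal is at least 2 or at most -2, so actives lie on both sides; inactive = the rest.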

Consider 69 sequences from PubChem BioAssay AID1508600 (Functional Genomics Laboratory (NCATS/FGL), 2020).

This assay in a line: Components of the Cytosolic LPS Sensing Pathway: Gene Identification via Genome-wide siRNA Screen.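 Note: robust z of the log signal after scaling to non-targeting control siRNA wells of the plate.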 As to conditions: RAW264.7 macrophages, IL-1a HTRF, actives lie on both sides, screened at 100 nM (by protocol), cells primed 5 h with Pam3CSK4 first. A digest of the protocol: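 Supernatant IL-1a by HTRF from RAW264.7 cells primed with Pam3CSK4 (5 hours) and transfected with LipidA (24 hour) after 48h siRNA knockdown at 100 nM; cell viability checked with CellTiter-Glo.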
On the technique in general: In TR-FRET formats the signal depends on donor and acceptor labels being close together.
For GGCUGUCCAGACUAGUUCUTT against Lsm14b, the z-score was -0.317. With GCCUAAAGCUUUUCUACAATT against Mlph, the z-score was 0.161. With CCAAGUUGGCAUACUAUUCTT against Pank4, the z-score is -0.126.

With GGCGAAUGGAAGAUAAUGCTT against Stxbp3, the z-score is -0.233. GGUUGGACAAAAAGAAUCUTT against Ifngr1: the z-score was 0.507. The figure for GGGUGCUUACAGAAUAUCUTT against Ms4a19 is 1.07; for “GCCAAAAGUCGAGCACCUCTT against Lrrc8d” it is 0.43.

As for CGAGGACUACUAGAAGAAATT against Trpc1, the z-score was 2.36 (active). The same measure for GGCAAAUGUAGACAUGUAUTT against Defb44-ps: -0.0483; for GGGAUCUUUUACUCAUACUTT against Olfr862: -1.95; for GGAGACCUUCCAGAACACATT against Mesd: 2.38 (active). As for GGACAAGAACCUGAAGCGGTT against Cdk5r1, the z-score is -0.355. GGAUCUUAAGUCCUAACAUTT against Tacc3: the z-score is -2.37 (active). The same measure for GGGAAGAGAAAACUGGACUTT against Xrcc1: 3.01 (active); for GGAAGGUACCAGGUGAUUGTT against Nmnat3: -1.89; for GGCACAUGAGACAGCUUUUTT against Tmem160: 0.0311. The figure for GGCUGGAGAAAAUGAUGAATT against Rwdd1 is -0.267. With GGACAUUGCUGCCUAUAUCTT against Dynll2, the z-score was 0.452.

With GCCCAUUGAUCCGGAGUAATT against Dusp28, the z-score is 0.252. The same measure for GGCCCUUCUGGACUAUCAUTT against Ccdc83: 3.39 (active). The figure for GGCUAGCAGGAUCAGCAUCTT against Rnf212 is 0.617; for GGAAGAAGCCACCAUGUACTT against Pbx4 it is -1.75. On to GGUACUUUCCUUUCGAUGCTT against Skint10, for which the z-score is -0.524.

UCAGCUGGUUUUAAUCUCUTT against Olfr1029: the z-score is -0.193. The figure for GGAUCUUUCGUGUGGAAAATT against Atf7ip is 0.87. The figure for GCGGCUAAUUCGUUCUUUCTT against Atp8a1 is 0.708. Consider GGCACUUUCGGGAAUUCACTT against Nup160, for which the z-score is -2.5 (active).

As for CGAAGAGAUCAGUAAUAUGTT against Kif21a, the z-score is 0.31. The same measure for GGUUCUGCUGGACAACUUUTT against Cyp46a1: -0.377; for GGAUAGCUUGAUCAAUCUUTT against Cisd2: -0.13; for GGUGAAGAAAGUCAAGAAGTT against Spi1: -2.46 (active). As to CGUGUGAAGAAAAUUGAUGTT against Mmp27, the z-score was 0.568. The figure for GGUGUGUUAAGGUUUUUAATT against Marchf1 is 3.68 (active); for GGUCUUUGACAUUUUGAAUTT against Lrrk2 it is -0.295; for GGCUGAGGAGUGGUACUUUTT against Src it is -1.13. Take GGUUUGAUGUUAGACAACGTT against Trim34a: the z-score is 0.652.

Turning to GGAUUUAGCCAAUCAAUCUTT against Cdc14b, the z-score was -0.872. Consider GGAAUUAUGAACAAAUUGCTT against H2-M9, for which the z-score was 0.702. The figure for GCUGAACGGUCUCAAACAGTT against Cdca3 is 0.395. For GGCCAGUUCUAUGUCAUGATT against Usf2, the z-score was -2.05 (active). GCUGGACCUUCAUGUAAUATT against Pcsk1: the z-score is -0.234. The same measure for GGCCCACAGGAACAUCCUATT against Zbtb8b: -0.134.

As for GGCUGUACCAAUCUGACACTT against Pvalb, the z-score is 0.318.

On to GGUCUUCUCCGAGUACUUUTT against Ap1m1, for which the z-score was 4.38 (active).

For GGCUCUGAAAAUUGAACACTT against Cep83, the z-score was 0.0736. The same measure for GCAUCAUGAGUCCCAUUCUTT against Olfr385: -0.276. The same measure for GGAUUUCCUUGGUUCUUUUTT against Mylip: 0.145; for GGCCCAUAUUUUAUUACCGTT against Galns: -1.84. The figure for CGCAUUUCGAAUAAAGACATT against Mettl22 is -0.546; for CCUCUGCGCAAUUUAGAGATT against Npb it is 1.1; for GGUUUGUUUUACAAAAUGCTT against Zdhhc5 it is 0.37. For GGUACCAUGAAGGAUUUAUTT against Tspan2, the z-score is 3.24 (active). The figure for GGUUGACCCACUGAAAAUUTT against Marveld1 is -0.112; for GGGAAACAAGCAUCUUCUGTT against Bmp5 it is -0.474; for GCAAAUACUCAAGUUCAGATT against Cpt1b it is 0.382. The same measure for GGAAUAUGACUACAUGAAATT against Calu: -0.0124; for GCAAAUUUACCUCGGUUUUTT against Olfr46: 0.388. The figure for “GGUAACCUGAUGGCUGAAATT against Zfp692” is 2.79 (active).

As to GGAUUCACAUUUCUAAAGCTT against Adcy8, the z-score is 1.31. The figure for CCUACACUAAAAUUCACCATT against Muc15 is -0.549; for GGUCAUCCUUGCCAAUCUCTT against Olfr686 it is -2.11 (active); for GCUCCUUUAGUCCUCACCATT against Mrpl10 it is -2.15 (active). As for CCUGUAGAUUCAAUUAGAGTT against Vkorc1l1, the z-score is -0.206. As to GGCUAGGUAAUCACUGGGUTT against Fate1, the z-score is 0.987.

With GCAAGCCAACUGACCAUCATT against Nudt2, the z-score was 0.486. Take CCAUCUAGUGCUGUAUUUCTT against Rnf215: the z-score was 0.67. The same measure for GCUUUCGGUGGAUUCCUUATT against Rars2: -0.714; for GGUGAGCAUGGACUAUGAUTT against Syt12: -1.09; for GGACAUAGUCUGAGGCAAGTT against Ost4: -1.34.
